Experimental findings from PubChem BioAssay (Tox21) are described below.

Structures are written as SMILES. Values joined by “and” are separate entries in the source; they are usually repeats but may differ in a detail not shown here. Equal values may be shown once. Results filed as inconclusive are left out. Active and inactive are the calls of the source. The call rests on the fitted dose curve; in most records, active means well fitted curve in the direction sought with a large enough effect in the repeat runs; inconclusive means weak or mixed curves; inactive means no such curve, though single readings can be large; an effect the other way counts as inactive or inconclusive.
On the % scale 0 is the no-effect control and ±100 the full control effect.

The nature of the first assay: qHTS RealTime-Glo MT Cell Viability Assay in HEK293 cells - 40 hour (AID 1224874). Further: nearly all actives have a fitted effect of over 50% in size. Further: potency means the concentration at half of the fitted maximal effect. Conditions: RealTime-Glo luminescence; max response: active compounds read low. In short, it runs like this:
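Luminescence readout at each listed time point; HEK293, 600 cells/well, RealTime-Glo MT reagent added with cells; compounds pinned (23 nL in DMSO) after 5 h at 37 C; continuous culture at 37 C.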
On to `CC(O)CCl` (centres undefined), for which the max response was 1.35% (inactive).

As for `CCCCCCCCBr`, the max response is 2.41% (inactive).

Consider `COC1=CC(=O)O[C@@H](/C=C/c2ccccc2)C1`, for which the max response was -17.5% (inactive).

As to `ClCCN1CCCC1`, the max response is 8.04% (inactive).

As to `O=C(O)c1c(Cl)ccc2cc(Cl)cnc12`, the max response is 17.7% (inactive).

In the case of `CS(=O)(=O)Cl`, the max response is -0.619% (inactive).

With `[O-][Br+2]([O-])O`, the max response was 3% (inactive).

Turning to `Cc1cccc2sc3nncn3c12`, the max response is 22% (inactive).

On to `CCN(CCO)CCO`, for which the max response is 4.13% (inactive).

`CON(C)C(=O)Nc1ccc(Br)cc1`: the max response is -9.38% (inactive).

As for `N=C(N)[Se]`, the max response was -7.73% (inactive).

For `ClC1=C(Cl)C2(Cl)C(CBr)CC1(Cl)C2(Cl)Cl` (centres undefined), the max response is -5.43% (inactive).

As for `CN(C)CCN(C)C`, the max response was 7.83% (inactive).

On to `C/C(=N\NC(=O)Nc1cc(F)cc(F)c1)c1ncccc1C(=O)O`, for which the max response is -7.58% (inactive) and 0.112% (inactive).

Take `C1CN2CCC1CC2`: the max response is 0.665% (inactive).

For `CCOC1Oc2ccc(OS(C)(=O)=O)cc2C1(C)C` (centres undefined), the Potency was 34.4 µM (active).

Consider `CCOC(=O)CCl`, for which the max response was 14.4% (inactive).

As for `CNC(=O)O/N=C(/CSC)C(C)(C)C`, the max response was -0.61% (inactive).

On to `CC(C)[C@]12CC(=O)[C@H](C)[C@H]1C2`, for which the max response was -4.49% (inactive).

Take `O=C1CCCCC1Cl` (centres undefined): the max response was 11.3% (inactive).

The next assay can be described thus: A CellTox Green Cytotoxicity Assay to monitor cytotoxicity in HEK293 cells - 24 hour (AID 1224875). Further: nearly all actives have a fitted effect of over 45% in size. As to conditions: CellTox Green fluorescence; series mostly up to 76.8 µM; activity change: at the top concentration. In short, it runs like this: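 Read-out: fluorescence of a cell-impermeant cyanine dye staining DNA of dead cells, proportional to cytotoxicity. HEK293, 600 cells/well with reagent, compound (23 nL DMSO) added after 5 h; reads at 0, 8, 16, 24, 32, 40 h.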
Consider `CCCOC(=O)Cc1ccc(OCC(=O)N(CC)CC)c(OC)c1`, for which the “activity change” value is -28.2% [at 35.3 µM, active compounds read high] (inactive).

Regarding `O=C(Cl)C(Cl)Cl`, the “activity change” value is -7.47% (inactive).

In the case of `CC[C@H](N)c1ccccc1`, the “activity change” value is 3.56% (inactive).

Take `CC(O)CCl` (centres undefined): the “activity change” value was -4.28% (inactive).

For the compound `CCCCCCCC(=O)Cl`, the “activity change” value was -1.36% (inactive).

As for `CCCCCCCCBr`, the “activity change” value was -12.1% (inactive).

In the case of `O=C(O)C(Cl)Br` (centres undefined), the “activity change” value is -6.42% (inactive).

Regarding `COC1=CC(=O)O[C@@H](/C=C/c2ccccc2)C1`, the “activity change” value is -1.4% (inactive).

For the compound `ClCCN1CCCC1`, the “activity change” value was 2.61% [at 35.3 µM, active compounds read high] (inactive).

On to `C=CC=O`, for which the “activity change” value was 4.24% (inactive).

With `O=C(O)c1c(Cl)ccc2cc(Cl)cnc12`, the “activity change” value was -3.05% (inactive).

In the case of `CS(=O)(=O)Cl`, the “activity change” value is -4.04% (inactive).

In the case of `CCOC(=O)CC(SP(=S)(OC)OC)C(=O)OCC` (centres undefined), the “activity change” value was -12% [at 35.3 µM, active compounds read high] (inactive).

As to `[O-][Br+2]([O-])O`, the “activity change” value was -9.38% [at 35.3 µM, active compounds read high] (inactive).

Take `Cc1cccc2sc3nncn3c12`: the “activity change” value is -11.4% (inactive).

Consider `CN1C(=O)COc2c(C(=O)NC3CN4CCC3CC4)cc(Cl)cc21` (centres undefined), for which the “activity change” value is -0.725% [at 35.3 µM, active compounds read high] (inactive).

Take `CCN(CCO)CCO`: the “activity change” value is -8.21% (inactive).

`CON(C)C(=O)Nc1ccc(Br)cc1`: the “activity change” value is -5.44% (inactive).

On to `N=C(N)[Se]`, for which the “activity change” value is -0.669% (inactive).

As for `CN(C)CCN(C)C`, the “activity change” value is -0.712% (inactive).

For the compound `CC(C)(O)C(Cl)(Cl)Cl`, the “activity change” value is -4.23% [at 35.3 µM, active compounds read high] (inactive).

With `C/C(=N\NC(=O)Nc1cc(F)cc(F)c1)c1ncccc1C(=O)O`, the Potency result was “inactive”.

Take `C1CN2CCC1CC2`: the “activity change” value is -0.62% [at 35.3 µM, active compounds read high] (inactive).

Turning to `CCOC1Oc2ccc(OS(C)(=O)=O)cc2C1(C)C` (centres undefined), the “activity change” value is -5.87% (inactive).

Consider `O=CCCl`, for which the “activity change” value was -11.8% (inactive).

As to `CC#Cc1cc(C)nc(Nc2ccccc2)n1`, the “activity change” value is -3.27% (inactive).

For `CCOC(=O)CCl`, the “activity change” value is -11.9% (inactive).

With `CNC(=O)O/N=C(/CSC)C(C)(C)C`, the “activity change” value was -9.13% (inactive).

Regarding `CCOC(=O)Nc1cccc(OC(=O)Nc2ccccc2)c1`, the “activity change” value was 8.38% (inactive).

As to `CCN[C@H](C)Cc1cccc(C(F)(F)F)c1`, the “activity change” value was 22.8% (inactive).

As to `CC(C)[C@]12CC(=O)[C@H](C)[C@H]1C2`, the “activity change” value was 15% (inactive).

As to `O=C1CCCCC1Cl` (centres undefined), the “activity change” value is 0.831% (inactive).

For `[P]#[In]`, the “activity change” value is 0.0029% (inactive).

Consider `CC(C)(C)C(=O)C(Cl)Cl`, for which the “activity change” value was -9.57% (inactive).
